FBPA coupling cs: coupling enzyme interference in Giardia aldolase counter-screen; 0.67% of 290,000 active; activity change, negative = inhibition, % at 58.2 µM, hits read low; coupling enzyme system counterscreen, AmpLite Red fluorescence; AID 2472; in the data active = activity change below about -30%
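Activity here indicates interference with the coupling reaction, not aldolase inhibition. Compounds at 57.5 uM final met coupling enzymes for 10 min at RT; substrate and AmpLite Red detection followed, with a 525/598 nm fluorescence read after 20 min.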
Tau ThT inhib: tau fibrillization inhibition (ThT binding); recombinant tau K18 P301L, heparin-induced fibrillization, ThT fluorescence; P10636; AID 1460; 2.1% of 270,000 active; Potency, µM (doses to about 57.4 µM), inactives show top-dose activity, negative = inhibition, hits mostly inhibitors; note: potency is the fitted concentration of half-maximal effect; nearly all actives have a fitted effect of over 55% in size
Target sequence (P10636 561-689 P618L limits assumed): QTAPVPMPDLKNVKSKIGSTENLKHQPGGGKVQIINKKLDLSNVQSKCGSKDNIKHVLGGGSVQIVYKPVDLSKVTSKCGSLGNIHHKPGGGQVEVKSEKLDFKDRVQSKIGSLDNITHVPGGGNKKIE
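Using a mix of unlabeled (15 uM) and Alexa 594-labeled (0.24 uM) tau K18 P301L, heparin-triggered fibrillization over 6 hr at 37 C was scored by ThT fluorescence.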
Tau fibril FP: tau fibrillization inhibition (FP) | P10636 | 0.39% of 280,000 active | Potency, µM (series often up to 57.7 µM), for inactives: at the top dose activity, negative = inhibition, most hits filed as inhibitors | K18 P301L tau heparin fibrillization, Alexa594 FP, 6 h; note: potency is the fitted concentration of half-maximal effect; nearly all actives have a fitted effect of over 55% in size
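Recombinant K18 P301L […], labeled with Alexa 594 at 0.24 uM over 15 uM unlabeled; heparin inducer 20 uM final; 37 C, 6 hr; FP endpoint.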
Tau fluor cs: counter-screen for tau fibril formation inhibitors; tau K18 P301L (four-repeat tau fragment) Alexa594 fluorescence, heparin fibrillization; Potency, µM (doses to about 57.7 µM), for the others: at the top dose activity change, negative = decrease; 0.93% of 280,000 active; note: potency is the fitted concentration of half-maximal effect; nearly all actives have a fitted effect of over 55% in size
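Human K18 P301L tau (15 uM unlabeled plus 0.24 uM Alexa 594-labeled, final) in 100 mM sodium acetate pH 7 was mixed with compound and 20 uM heparin and incubated 6 hr at 37 C.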
Sfp inh: blocks B. subtilis Sfp PPTase activity | Potency, µM, for inactives: largest response in the series, negative = inhibition, hits mostly inhibitors | Q9F4F7 | 3.5% of 310,000 active | Biochemical Sfp PPTase activity, qHTS;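 note: the enzyme is Sfp with the accession as filed and its product quenches rhodamine fluorescence; potency is the fitted concentration of half-maximal effect; 0% = enzyme reaction without inhibitor and -100% = no enzyme wells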
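Compounds were incubated with enzyme (final 15 nM) for 15 min at room temperature before substrate addition started the reaction. Fluorescence at 525 nm excitation, 598 nm emission was recorded immediately and after 30 minutes.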
* marks the source's active call; other numbers are inactive results; ! = not confirmed by another sample; [ ] = remark or other dose. Only some compounds are listed: those with a hit (about 5.2% of all), similar ones and a draw of the others. Unless noted, calls come from the whole dose curve; as a rule, active = well fitted curve in the direction sought with a large enough effect; inconclusive = small, poorly fitted or top-dose-only effect, or another doubt; inactive = no such curve, though single readings can be large; an effect the other way counts as inactive or inconclusive. Unless noted, % is set by controls: 0 for no effect and ±100 for the full control effect.

For O=C1NC(=O)N(c2ccccc2)C(=O)/C1=C/C=C/c1ccco1 the results were FBPA coupling cs 3 and Sfp inh 32µM*.
For COCCCNC(=O)c1c(N)n(Cc2ccco2)c2nc3ccccc3nc12 the results were FBPA coupling cs -10, Tau ThT inhib inconclusive, Tau fibril FP -2%, Tau fluor cs inconclusive and Sfp inh 13µM*.
Screening COC(=O)c1cc(NC(=O)Cn2nc(-c3ccccc3)c3c(c2=O)CCCC3)cc(C(=O)OC)c1 returned Tau ThT inhib 1%, Tau fibril FP inconclusive and Tau fluor cs -26%.
For CC(C)c1ccc(N2C(=O)NC(=O)/C(=C/c3cnc(-c4ccccc4)nc3)C2=O)cc1 the results were FBPA coupling cs 12, Tau ThT inhib 16µM*, Tau fibril FP inconclusive, Tau fluor cs -23% and Sfp inh 56µM*.
`CCCCC/C=C\C/C=C\C/C=C\C/C=C\CCCC(=O)NCC(=O)O` gave FBPA coupling cs 10, Tau ThT inhib inconclusive, Tau fibril FP 0%, Tau fluor cs -2% and Sfp inh 79µM*!.
For O=c1[nH]c(=S)n(C2CC2)c(O)c1C=Nc1ccc2c(c1)OCO2 the results were FBPA coupling cs -16, Tau fibril FP -9%, Tau fluor cs inconclusive and Sfp inh 56µM*.
NC(=O)[C@@H]1CCCN1C(=O)[C@H](Cc1ccccc1)NC(=O)[C@@H]1CCCN1C(=O)[C@@H](N)Cc1ccc(O)cc1 was read as Tau ThT inhib -7%, Tau fibril FP -10%, Tau fluor cs -7% and Sfp inh 6%.
Cc1ncc2n1-c1ccc(Cl)cc1C(c1ccccc1F)=NC2O (stereo not given) was read as FBPA coupling cs 7 and Sfp inh -9%.
Screening COC(=O)C1CN(C#N)N(c2ccc(Cl)cc2)C12c1ccccc1-c1ccccc12 (stereo not given) returned FBPA coupling cs -4, Tau ThT inhib 10µM*, Tau fibril FP inconclusive, Tau fluor cs -27% and Sfp inh -17%.
Screening CCC1/C=C/C=CCC(C)C(O)[C@@](C)(O)C(=O)C(C)C(O)C(C)C(=O)C(C)C(O)C(C)C=CC(=O)O[C@H]2C(C)C(CC1)O[C@]1(CCC(C)C(CC(C)O)O1)C2C (stereo not given in full) returned FBPA coupling cs -8, Tau ThT inhib inconclusive, Tau fibril FP -4%, Tau fluor cs -25% and Sfp inh -4%.
For COc1cc(N2CCOCC2)ccc1C=C1C(=O)NC(=O)NC1=O the results were FBPA coupling cs -2, Tau ThT inhib -1%, Tau fibril FP 9%, Tau fluor cs -1% and Sfp inh 56µM*.
Screening COc1ccc(C(=O)NCCn2cc(SCc3ccc(C(F)(F)F)cc3)c3ccccc32)cc1OC returned Tau ThT inhib inconclusive, Tau fibril FP -13% and Tau fluor cs inconclusive.
For O=C(O)c1ccc[nH]c1=S the results were FBPA coupling cs -24, Tau ThT inhib inconclusive, Tau fibril FP inconclusive, Tau fluor cs -17% and Sfp inh 8.9µM*.
`Nc1nnc(Sc2ncccc2[N+](=O)[O-])s1` gave FBPA coupling cs 1, Tau ThT inhib inconclusive, Tau fibril FP 2%, Tau fluor cs -9% and Sfp inh -2%.
`Cc1cc(N2CCOCC2)ccc1/C=C1\C(=O)NC(=O)N(c2ccccc2)C1=O` gave FBPA coupling cs 0, Tau ThT inhib inconclusive, Tau fibril FP inconclusive, Tau fluor cs -14% and Sfp inh 35µM*.
Screening C=C(C)C1CCC(C)=CC1c1c(OC)cc(C)cc1OC (stereo not given) returned FBPA coupling cs -3 and Sfp inh 1%.
For CCC1C2CC3C4N(C)c5ccccc5[C@]45CC(C2C5O)N3C1O (stereo not given in full) the results were FBPA coupling cs 2, Tau ThT inhib -10%, Tau fibril FP -7%, Tau fluor cs -12% and Sfp inh 10%.

Bioassay records deposited in PubChem by National Center for Advancing Translational Sciences (NCATS).
